Test results taken from PubChem BioAssay (EPA / NIEHS).
Records with an inconclusive call do not appear. Calls of active or inactive are those of the source. How the source made its calls, unless noted: active means hit-call score of the fitted dose curve at least 0.9, where 1 is the maximum; inactive means score below 0.9.

Key:
[1] = CCTE_Harrill_HTTr_Viability_MCF7: CCTE's 6-hour Cell Viability Assessment for the High-Throughput Transcriptomics (HTTr) Platform, in MCF-7 cells cultured in DMEM + 10% fetal bovine serum, Harrill Lab (AID 2284010)
How it was run: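 Cells were dosed with chemicals in an eight-point dilution series, imaged 6 hours later for propidium iodide uptake, and the endpoint was analyzed by bidirectional fitting against DMSO as negative control.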

[2] = CCTE_Harrill_HTTr_Apoptosis_MCF7: CCTE's 6-hour Apoptosis Assessment for the High-Throughput Transcriptomics (HTTr) Platform, in MCF-7 cells cultured in DMEM + 10% fetal bovine serum, Harrill Lab (AID 2284011)
How it was run: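 MCF-7 cells in DMEM + 10% fetal bovine serum were exposed to chemicals for 6 hours over an eight-point dilution series. Caspase-3/7 activation was imaged by high content imaging with CellEvent Caspase 3/7 Green; bidirectional fitting used DMSO as baseline.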

[3] = CCTE_Harrill_HTTr_CellCount_MCF7: CCTE's Cell Proliferation Assessment for the High-Throughput Transcriptomics (HTTr) Platform, Harrill Lab (AID 2284012; active means hit-call score of the fitted dose curve at least 0.9, where 1 is the maximum;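 further: count of Hoechst-stained nuclei per well by high-content imaging in MCF-7 cells; cells exposed to compound for six hours; intended direction is loss of nuclei count meaning fewer cells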)
How it was run: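 Chemicals in eight-point dilution series are added to MCF-7 cells for six hours, nuclei are stained with Hoechst and imaged, and per-well nuclei counts are fitted in both directions relative to DMSO controls.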

Structure (SMILES)	outcome [1]	outcome [2]	outcome [3]
Clc1cnc(Oc2ccc(Oc3ncc(Cl)cc3Cl)cc2)c(Cl)c1	inactive	inactive	inactive
CN(C1CCCCC1)C1CCCCC1	inactive	inactive	
COc1nn(C(=O)NS(=O)(=O)c2ccccc2OC(F)(F)F)c(=O)n1C	inactive	inactive	
CCOP(=S)(OCC)Oc1ccc(Cl)cc1Cl	inactive	inactive	
CCC[CH2][Sn]([Cl])([Cl])[CH2]CCC	inactive	inactive	inactive
CCCSP(=S)(OCC)Oc1ccc(SC)cc1 (stereo unspecified)	inactive	inactive	
Cc1cc(Cl)ccc1OCCCC(=O)O	inactive	inactive	inactive
CCOC(=O)CCN(SN(C)C(=O)Oc1cccc2c1OC(C)(C)C2)C(C)C	inactive	inactive	inactive
Brc1c(Br)c(Br)c(Oc2c(Br)c(Br)c(Br)c(Br)c2Br)c(Br)c1Br	inactive	inactive	inactive
CCOc1cc(C=O)ccc1O	inactive	inactive	inactive
Nc1ccc(N)cc1	inactive	inactive	inactive
O=C1C[C@@H]2OCC=C3CN4CC[C@]56c7ccccc7N1[C@H]5[C@H]2[C@H]3C[C@H]46	inactive	inactive	inactive
O=[N+]([O-])c1cccc2ccccc12	inactive	inactive	inactive
CNC(=O)CSP(=O)(OC)OC	inactive		inactive
O=C(O)COc1cc(Cl)c(Cl)cc1Cl	inactive	inactive	inactive
CCOC(=O)c1ccccc1S(=O)(=O)NC(=O)Nc1nc(Cl)cc(OC)n1	inactive	inactive	inactive
Nc1ncn[nH]1	inactive	inactive	inactive
